ELG1 DNA repair: ELG1-dependent DNA repair inhibition | HEK293T ELG1-luciferase reporter, luminescence, 16 h; DNA damage induced by 5-fluorouridine | Potency, µM (highest dose often 46.1 µM), without a hit: at the top dose activity change, negative = inhibition, usual class: inhibitors | 330,000 compounds, 2.3% hits; note: nearly all actives have a fitted effect of over 55% in size
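5-Fluorouridine DNA damage + compound/DMSO, 2,000 cells/well, 16 h, 37 °C/5% CO2. ONE-Glo, 30 min RT, luminescence. Readout = decrease in reporter signal.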
Gal4-VP16 FLuc: Gal4-VP16 reporter inhibition counter-screen; Drosophila S2 Gal4-VP16 UAS-luciferase, luminescence, 20 h; 310,000 compounds, 3.5% hits; Potency, µM (highest dose often 53.6 µM), for the others: at the top dose activity, negative = inhibition, hits mostly inhibitors;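 note: Gal4-VP16 expression switched on by copper sulfate through the metallothionein promoter; nearly all actives have a fitted effect of over 50% in size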
12-LOX inh: blocks human arachidonate 12S-lipoxygenase; P18054; purified 12hLO, xylenol orange hydroperoxide absorbance; Potency, µM (top dose mostly 108 µM), without a hit: top-dose activity change, negative = inhibition, actives largely listed as inhibitors; 580,000 compounds, 1.1% hits
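Purified human 12hLO (150 nM final) in 25 mM Hepes, 0.01% Triton X-100, pH 7.0 was preincubated 15 min at room temperature with compound. Then 40 uM arachidonic acid was added, 30 min. Hydroperoxide was read by Fe-XO absorbance ratio 573/405 nm.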
RORgamma inh: ROR gamma (mouse) transcription inhibition; P51450; Drosophila S2 Gal4-RORgamma UAS-luciferase reporter, 20 h; Potency, µM (doses to about 53.6 µM), inactives show at the top dose activity change, negative = inhibition, hits mostly inhibitors; 310,000 compounds, 5.4% hits; note: nearly all actives have a fitted effect of over 60% in size
Target sequence (P51450 whole entry, looked up, the tested form may be a part): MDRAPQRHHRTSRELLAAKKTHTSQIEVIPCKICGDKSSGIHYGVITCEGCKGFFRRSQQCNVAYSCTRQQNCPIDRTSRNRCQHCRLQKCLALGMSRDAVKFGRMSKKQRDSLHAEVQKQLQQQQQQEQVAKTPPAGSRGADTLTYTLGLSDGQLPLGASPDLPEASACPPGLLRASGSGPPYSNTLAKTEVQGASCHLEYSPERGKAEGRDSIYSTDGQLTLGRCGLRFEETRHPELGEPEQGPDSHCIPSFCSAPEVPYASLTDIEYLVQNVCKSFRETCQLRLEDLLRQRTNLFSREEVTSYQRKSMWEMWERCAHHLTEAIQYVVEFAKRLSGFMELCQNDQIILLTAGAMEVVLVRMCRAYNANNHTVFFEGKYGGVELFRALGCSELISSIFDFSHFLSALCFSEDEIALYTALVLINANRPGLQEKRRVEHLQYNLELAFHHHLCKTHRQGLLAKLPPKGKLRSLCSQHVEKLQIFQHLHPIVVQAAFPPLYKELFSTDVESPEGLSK
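Stably transfected Drosophila Schneider cells are the test system, with ROR gamma fused to Gal4 and luciferase under UAS control; luminescence is read after 20 hr of 700 uM copper sulfate induction at ambient temperature.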
TDP1 cell noCPT: qHTS for Inhibitors of human tyrosyl-DNA phosphodiesterase 1 (TDP1): qHTS in cells in absence of CPT. DT40 Tdp1-/- hTDP1 cells, no CPT, ATP luminescence, 48 h. Potency, µM (highest dose often 46.2 µM), inactives show top-dose activity change, negative = growth inhibition, most hits filed as inhibitors. 420,000 compounds, 15% hits. AID 686978, 2013; note: nearly all actives have a fitted effect of over 55% in size
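No-CPT arm: Tdp1-/-;hTDP1 DT40 cells (400/well) plus compounds, incubated ≥48 hr at 37 °C. Readout CellTiter-Glo luminescence.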
TDP1 cell CPT: DT40-hTDP1 cell growth loss with CPT. chicken DT40 Tdp1-/-;hTDP1 cells + 20 nM CPT, ATP luminescence, 48 h. 420,000 compounds, 12% hits. AID 686979. Potency, µM (top dose mostly 46.2 µM), inactives show at the highest dose activity change, negative = growth inhibition, most hits filed as inhibitors; note: nearly all actives have a fitted effect of over 55% in size
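Chicken DT40 Tdp1-/- cells stably complemented with human TDP1 were seeded at 400 cells/well in medium containing 20 nM camptothecin, exposed to pin-transferred compounds, and grown at 37 °C for at least 48 hr. Viability was read as ATP luminescence.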
Numbers without * were called inactive; i = inactive; ? = inconclusive; . = not tested or not shown; [ ] = dose if it differs, or a comment. A selection: hits, their analogues and other compounds. The true share with any hit is near 15%. Calls come from the whole dose curve; as a rule, active = well fitted curve in the direction sought with a large enough effect; inconclusive = small, poorly fitted or top-dose-only effect, or another doubt; inactive = no such curve, though single readings can be large; an effect the other way counts as inactive or inconclusive. % is set by controls: 0 for no effect and ±100 for the full control effect; potency is the fitted concentration of half-maximal effect.

SMILES	ELG1 DNA repair	Gal4-VP16 FLuc	12-LOX inh	RORgamma inh	TDP1 cell noCPT	TDP1 cell CPT
CCc1nnc(NC(=O)c2nc(SCc3ccccc3F)ncc2Cl)s1	.	.	-15%	.	8%	-16%
Cc1cc(-c2ccc(S(=O)(=O)NC3CCOC4(CCOCC4)C3)o2)on1 (stereo not drawn)	.	.	24%	.	.	.
CCc1ccc(C2CC(=O)N3CN(c4ccccc4)CSC3=C2C#N)cc1 (stereo not drawn)	7%	9%	?	?	?	?
CCN(CC)S(=O)(=O)c1ccc(SCC(=O)c2c(N)n(C3CC3)c(=O)[nH]c2=O)nc1	.	.	?	.	21µM*	?
CCCCOc1ccccc1NC(=O)Cn1c(-c2cncs2)nc2ccccc21	.	.	-2%	.	?	23µM*
CC(C)CNC(=S)NNC(=O)c1csc2c1CCC(C)C2 (stereo not drawn)	-11%	?	?	?	21µM*	?
C/C(=N\NC(=O)C1CC1)c1ccc2ccccc2c1	.	.	-6%	.	.	.
COc1ccc(C2C(C#N)=C3NC(=O)c4c(sc5c4CCCCC5)N3C3=C2C(=O)CC(C)(C)C3)cc1 (stereo not drawn)	?	-19%	-10%	-23%	23µM*	16µM*
CCOCCCNC(=O)/C(C#N)=C/c1cc(OC)c(O)c([N+](=O)[O-])c1	17%	-15%	-15%	-41%	2.9µM*	3.7µM*
O=C(NC1CCCCCC1)c1cc2ccccc2oc1=O	?	?	159%	10µM*	?	-24%
O=C(O)CCC(=O)N1Cc2ccccc2CC2(CCCCN2Cc2ccc(O)cc2)C1 (stereo not drawn)	.	.	3%[6.33 µM]	.	.	.
COC(=O)C(C)N(C(=O)c1ccc(C(=O)c2ccccc2)cc1)c1c(C)cccc1C (stereo not drawn)	?	0%	-5%	15%	20µM*	13µM*
COc1ccccc1C(=O)OCC(=O)N1CCC(Cc2ccccc2)CC1	?	.	-29%	.	?	?
COc1cccc(/C=N/Nc2ccc([N+](=O)[O-])cn2)c1O	?	7.1µM*	4%	4.5µM*	2.9µM*	3.3µM*
CCc1ccc(CNC(=O)c2ccc(CS(=O)(=O)Cc3ccccc3C)o2)cc1	.	.	-16%	.	21µM*	21µM*
CCOc1ccc(NC(=O)c2ccc(NC(=O)c3ccc(CN4CCOCC4)cc3)cc2)cc1	2%	1%	-9%	-4%	-18%	-5%
CC(=O)c1ccc(N2CCN(C(=O)C3CCN(S(=O)(=O)c4ccc5c(c4)CC(C)N5C(C)=O)CC3)CC2)cc1 (stereo not drawn)	-6%	-19%	-5%	?	?	18µM*
COc1ccccc1/C=C1\SC(=S)N(NS(=O)(=O)c2ccc(C)cc2)C1=O	3%	7%	35µM*	1%	2%	-4%
c1ccc(C2=Nn3c(nnc3-c3cccs3)SC2)cc1	13%	1%	72%	-15%	?	2%
NNC(=O)c1cnn(-c2ccccc2)c1-n1cccc1	0%	1%	3%	-10%	-12%	3%
CC(C)NC(=O)C1C(c2ccccc2)=Nc2ccccc2N1C(=O)c1cc(Cl)cc(Cl)c1 (stereo not drawn)	.	.	-14%	.	?	23µM*
COc1ccc(-c2nc3cc(C(C)C)ccc3o2)cc1NC(=O)c1ccc(C)c(Cl)c1	.	.	-16%	.	18µM*	21µM*
COCC1CCN(C(=O)c2cc(COc3cccc4cnccc34)on2)CC1	-18%	13µM*	4%	23%	4.1µM*	9.2µM*
O=C1NCCCCCN(C(=O)NCc2ccc(F)cc2)[C@H]2CCCC[C@@H]12	.	.	35%	.	.	.
CCN1CCN(c2ncnc3sc(C(=O)Nc4ccccc4F)c(C)c23)CC1	0%	-11%	143%	11%	-27%	-10%
SMILES	ELG1 DNA repair	Gal4-VP16 FLuc	12-LOX inh	RORgamma inh	TDP1 cell noCPT	TDP1 cell CPT
CCOC(=O)c1cccc(NS(=O)(=O)c2cc(-c3nn(C)c(=O)c4c3CCCC4)ccc2CC)c1	.	.	7%	.	.	.
CCCCC(=O)NC(c1ccc([N+](=O)[O-])cc1)c1c(O)ccc2ccccc12 (stereo not drawn)	26µM*	?	-37%	?	21µM*	16µM*
CCOC(=O)C1(CCOc2ccccc2)CCN(Cc2ccc(OC)cc2)CC1	.	.	2%	.	21µM*	15µM*
COc1ccc(C(=O)Nc2ccccc2C(=O)NC(Cc2ccc(O)cc2)C(=O)NNC(=O)c2ccccc2)cc1 (stereo not drawn)	16µM*	2%	2%	0%[10 µM]	?	?
O=Cc1cccc(OCc2ccc(Br)cc2)c1	.	.	-37%	.	.	.
C/C(=N\NC(=O)CCCNc1ccc(C)cc1)c1ccccn1	0%	13µM*	13%	2.2µM*	5.2µM*	5.8µM*
CC(C)c1ccc(/C=C(/C#N)C(=O)Nc2cccc3ncccc23)cc1	.	.	16µM*	.	.	.
Cn1cc(C(=O)N2CCN(S(=O)(=O)c3ccc(Br)cc3)CC2)c2ccccc21	.	.	-13%	.	.	.
Cc1cccc(C2=NN(c3ccccc3)[C@H](CO)[C@H]2c2ccc(Cl)cc2)c1	3%	40µM*	?	33%	?	?
Cc1ccc(C(O)(C(=O)NN)c2ccc(C)cc2)cc1	.	.	8%	.	.	.
COCCN(CCOC)Cc1cc(=O)oc2cc(C)c(C)cc12	.	.	14µM*	.	?	9%
CC1Nc2ncnc(N3CCN(c4ccccn4)CC3)c2N(Cc2ccccc2)C1=O (stereo not drawn)	-3%	.	0%	.	?	?
NC(=O)c1cccc(-c2cccc3nccn23)c1	.	.	21%	.	-2%	-4%
Cc1nn(-c2ccc3nncn3n2)c2c1C(c1ccccc1)CC(=O)N2 (stereo not drawn)	.	.	-5%	.	.	.
Cc1ccc(C)c(-n2ccnc2SCC(=O)Nc2ncc(C)s2)c1	.	.	-19%	.	.	.
CC(C)NC(=O)c1ccc2c(c1)C1(CCN(CC3CC3)C1)CN2Cc1ccccc1 (stereo not drawn)	.	.	12%[176 µM]	.	.	.
COc1cccc(CNC(=O)[C@@H]2C[C@@H](O)CN2C2CCN(C(=O)CC(C)C)CC2)c1	.	.	47%	.	.	.

Screening results deposited in PubChem by National Center for Advancing Translational Sciences (NCATS).
